In PubChem BioAssay AID720706 (Broad Institute, 2013):
The campaign covered roughly 350,000 compounds. About 5,500 (1.6%) were called active.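 How the source made its calls: active means significant combined selectivity score with lowered wild-type GFP, culture density cut under 30%, mutant RFP and density less affected; inactive means any of these conditions unmet.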 The sample as a whole holds a higher share of actives than the screen did.

Assay: reduced GFP signal of wild-type E. coli, primary screen, bacterial rRNA inhibitor project, GFP/RFP fluorescence, OD600, single point (AID 720706)
Conditions: E. coli WT GFP vs humanized-ribosome RFP mutants, 24 h; GFP signal change (wild-type ribosome): stronger effect = lower value, DMSO median 0, no signal -100; OD600 change: measured here: OD600 growth, DMSO median 0, no signal -100; RFP signal change: measured here: RFP humanized mutant strains, DMSO median 0, no signal -100, concentration not given here

Row | Compound | GFP signal change (wild-type ribosome) | OD600 change [%] | RFP signal change [%]
1 | Cc1ccc(S(=O)(=O)N2CCN(c3ccccc3)CC2)cc1C | -16.3% (inactive) | -15.2 | -8.46
2 | C[C@H]1CCCCO[C@H](CN(C)CC2CCCCC2)[C@@H](C)CN([C@@H](C)CO)C(=O)c2cc(NS(=O)(=O)c3ccc(Cl)cc3)ccc2O1 | -56.3% (inactive) | -77.3 | -17.5
3 | COCC#Cc1ccc([C@H]2[C@H](CO)N3CCCCN(Cc4ccncc4)C[C@@H]23)cc1 | -2.93% (inactive) | -2.59 | -5.64
4 | COCCNc1nc(Nc2ccccc2Cl)c2sc(-c3ccccc3)cc2n1 | -0.73% (inactive) | 28.1 | -2.05
5 | COCCn1c(SCC(=O)Nc2ccc(F)cc2F)nc2c(c1=O)SCC2 | 0.103% (inactive) | -1.78 | -3.71
6 | COc1ccc(NC(=O)Nc2ccc3c(c2)CC(=O)N([C@H](C)CO)C[C@H](C)[C@H](CN(C)S(=O)(=O)c2ccccc2)O3)cc1 | 0.245% (inactive) | -2.9 | 0.358
7 | Cc1noc(C)c1S(=O)(=O)Nc1ccc2c(c1)C(=O)N([C@H](C)CO)C[C@H](C)[C@H](CN(C)C(=O)CCC(F)(F)F)OCCCC[C@H](C)O2 | -2.98% (inactive) | -4.46 | 0.03
8 | O=S(=O)(NCC[C@H]1CC[C@@H](NS(=O)(=O)c2ccccc2Cl)[C@@H](CO)O1)c1ccc(Cl)cc1 | -2.84% (inactive) | -5.01 | 0.345
9 | CO[C@H]1CN(C)C(=O)c2cc(NC(=O)C3CCCC3)ccc2OC[C@@H](C)N(C(=O)CC2CC2)C[C@@H]1C | -2.32% (inactive) | -1.4 | -2.08
10 | S=C(c1ccc(-c2ccccc2)o1)N1CCCCC1 | -28.2% (active) | -14.7 | -0.16
11 | COCC(=O)N1CC(=O)N2[C@@H](CO)[C@@H](c3ccc(C#CC(C)C)cc3)[C@@H]2C1 | -0.482% (inactive) | 2.33 | -1.33
12 | O=C(NCCc1ccccc1)c1cccc(NC(=O)c2ccccc2)c1 | -23.9% (active) | -10 | 0.86
13 | Cc1c(C(=O)NCC(c2ccco2)N2CCCC2)oc2ccc(Cl)cc12 (configuration not stated) | -0.887% (inactive) | -24.2 | 6.54
14 | COc1cccc(S(=O)(=O)N2C[C@H](O)COC[C@H]3O[C@@H](CC(=O)N4CCN(c5ccccc5)CC4)CC[C@@H]32)c1 | -6.4% (inactive) | -3.12 | 2.98
15 | Cc1cccc(N2C(=O)SC(N(CC(=O)O)c3cccc(C)c3)C2=O)c1 (configuration not stated) | 2.86% (inactive) | 2.55 | 2.75
16 | CC(C)NC(=O)N(C)C[C@H]1OCCCC[C@H](C)Oc2ccc(NC(=O)CCCN(C)C)cc2C(=O)N([C@@H](C)CO)C[C@H]1C | 3.73% (inactive) | 6.52 | -0.182
17 | COc1ccc(CN(C)C[C@H]2Oc3ccc(NS(=O)(=O)c4ccc(Cl)cc4)cc3CC(=O)N([C@@H](C)CO)C[C@H]2C)cc1 | -45.9% (active) | -36.8 | -1.42
18 | Cc1ccccc1CN1C(=O)CSCC1(C)C(=O)Nc1c(C)cccc1C (configuration not stated) | -3.76% (inactive) | 8.15 | 2.11
19 | CN1c2ccc([N+](=O)[O-])cc2C(C)(C)C12C=Cc1cc(C(=O)O)ccc1O2 (configuration not stated) | -34.2% (active) | -21.4 | -10.7
20 | O=C(Nc1ccc(C(F)(F)F)cc1)c1cccc(-n2cnnn2)c1 | -24.6% (active) | -17.2 | -9.02

Row | Compound | GFP signal change (wild-type ribosome) | OD600 change [%] | RFP signal change [%]
21 | C[C@@H]1CN([C@@H](C)CO)C(=O)c2cc(NS(=O)(=O)c3cn(C)cn3)ccc2O[C@@H]1CN(C)Cc1ccc(C(=O)Nc2ccccc2N)cc1 | 5.78% (inactive) | 6.33 | 3.25
22 | CCN(CC)C(=O)Oc1ccc(Br)cc1C(=O)Nc1ccc(F)c(Cl)c1 | -28% (active) | -13.7 | -1.17
23 | CCS(=O)(=O)N1CC(=O)N2[C@H](C1)[C@@H](c1ccc(C#Cc3ccc(F)cc3)cc1)[C@@H]2CO | -26.6% (inactive) | -55.5 | 8.02
24 | O=C(c1cccc(F)c1)N1C[C@H]2[C@@H](c3ccccc31)[C@@H](CO)N2C(=O)Cc1ccccc1 | 2.22% (inactive) | 9.86 | -2.34
25 | O=C(NC1CCCCC1)N1CC2(C1)[C@H](c1ccccc1)[C@@H](CO)N2S(=O)(=O)Cc1ccccc1 | -0.158% (inactive) | -18.2 | 1.15
26 | NS(=O)(=O)c1cccc(NC(=O)CSc2nc3ccccc3n2-c2ccccc2)c1 | -43.3% (active) | -4.95 | 0.431
27 | O=c1oc(-c2ccccc2NS(=O)(=O)c2ccc(Cl)cc2)nc2ccccc12 | -33.6% (active) | -24.4 | 0.207
28 | COc1cccc(-c2ccc3c(c2)[C@@H]2[C@@H](CCN2C(=O)CN2CCOCC2)[C@H](CO)N3)c1 | -1.73% (inactive) | 12.1 | -1.6
29 | C[C@H](CO)N1C[C@H](C)[C@H](CN(C)C(=O)C2CC2)OCc2ccccc2-c2ccccc2C1=O | 3.14% (inactive) | 2.12 | -2.73
30 | COc1ccc(C2=NN(C(=O)c3ccccc3C(=O)O)C(c3ccccc3O)C2)cc1 (configuration not stated) | -9.01% (inactive) | -19.6 | -2.39
31 | C[C@@H]1CCCCO[C@@H](CN(C)S(=O)(=O)c2cccs2)[C@H](C)CN([C@H](C)CO)C(=O)c2cc(NC(=O)CCCN(C)C)ccc2O1 | 0.863% (inactive) | 4.81 | -0.962
32 | CCC(=O)Nc1ccc2c(c1)C(=O)N(C)[C@@H]1CC[C@H](CC(=O)NCCc3ccncc3)O[C@@H]1CO2 | 2.16% (inactive) | 15.1 | -1.34
33 | Cn1c(SCC(=O)Nc2nccs2)nnc1-c1cccnc1 | 11.6% (inactive) | 16.8 | -1.48
34 | CCOC(=O)C1(C)NC(c2ccco2)C2C(=O)N(c3ccccc3)C(=O)C21 (configuration not stated) | 7.82% (inactive) | 18.6 | 3.41
35 | CN1CCN(C(=O)C[C@H]2CC[C@@H]3[C@H](COC[C@@H](O)CN3CC3CCCC3)O2)CC1 | -1.31% (inactive) | 7.95 | -2.61
36 | O=C(COC(=O)C1CCCO1)Nc1nc(-c2ccc(F)cc2)cs1 (configuration not stated) | -5.81% (inactive) | -14.9 | -1.04
37 | COc1ccc2c3c(n(C)c2c1)[C@@H](CO)N(C(C)=O)CC31CCN(Cc2ccc(Cl)cc2)CC1 | -1.69% (inactive) | -3.51 | 1.83
38 | CC1CN(C(=S)Nc2ccc(Br)cc2Cl)CC(C)O1 (configuration not stated) | 0.789% (inactive) | 0.865 | -2.8
39 | CC(C)(C)[S@@](=O)N1Cc2cc(C(=O)O)nc(-c3cccc(-c4cccc(F)c4)c3)c2[C@H]1CCO | 4.83% (inactive) | 5.04 | 0.24
